Experimental findings from PubChem BioAssay (NCATS) are described below.

Assay [1] has as its target Rap guanine nucleotide exchange factor 3 (Homo sapiens) (UniProt O95398). The experiment in a line: Confirmatory qHTS for antagonist of cAMP-regulated guanine nucleotide exchange factor 3 (EPAC1) (AID 1645880). Note: nearly all actives have a fitted effect of over 55% in size. Note: potency is the fitted concentration of half-maximal effect. The procedure, abridged:
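Nucleotide exchange uses 100 nM EPAC1, 250 nM RAP1B-BODIPY-GDP and 50 uM GDP, with compounds in a concentration-titration series. After 5 min at room temperature, fluorescence (480 nm ex/540 nm em) is read every 5 min for 30 min. Data are normalized to control ATA and DMSO.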

Assay [2] shares this target. The experiment in a line: Confirmatory qHTS for agonist of cAMP-regulated guanine nucleotide exchange factor 3 (EPAC1) (AID 1645881).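 For activation: EPAC1 catalysed release of BODIPY-GDP from Rap1B seen as fluorescence loss; 100% = effect of cAMP agonist control.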 Note: nearly all actives have a fitted effect of over 75% in size. Note: potency is the fitted concentration of half-maximal effect. Background: qHTS replaces the single test concentration by a dilution series.
The target of assay [3] is Rap guanine nucleotide exchange factor 4 (Homo sapiens) (UniProt Q8WZA2). The experiment in a line: Confirmatory qHTS for agonist of cAMP-regulated guanine nucleotide exchange factor 4 (EPAC2) (AID 1645884). For activation: % is set by controls: 0 for no effect and ±100 for the full control effect.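 Note: nucleotide exchange releases bodipy-GDP from Rap1 and this lowers its fluorescence; nearly all actives have a fitted effect of over 65% in size.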 Note: potency is the fitted concentration of half-maximal effect.
Rap guanine nucleotide exchange factor 4 (Homo sapiens), sequence (Q8WZA2 whole entry, looked up): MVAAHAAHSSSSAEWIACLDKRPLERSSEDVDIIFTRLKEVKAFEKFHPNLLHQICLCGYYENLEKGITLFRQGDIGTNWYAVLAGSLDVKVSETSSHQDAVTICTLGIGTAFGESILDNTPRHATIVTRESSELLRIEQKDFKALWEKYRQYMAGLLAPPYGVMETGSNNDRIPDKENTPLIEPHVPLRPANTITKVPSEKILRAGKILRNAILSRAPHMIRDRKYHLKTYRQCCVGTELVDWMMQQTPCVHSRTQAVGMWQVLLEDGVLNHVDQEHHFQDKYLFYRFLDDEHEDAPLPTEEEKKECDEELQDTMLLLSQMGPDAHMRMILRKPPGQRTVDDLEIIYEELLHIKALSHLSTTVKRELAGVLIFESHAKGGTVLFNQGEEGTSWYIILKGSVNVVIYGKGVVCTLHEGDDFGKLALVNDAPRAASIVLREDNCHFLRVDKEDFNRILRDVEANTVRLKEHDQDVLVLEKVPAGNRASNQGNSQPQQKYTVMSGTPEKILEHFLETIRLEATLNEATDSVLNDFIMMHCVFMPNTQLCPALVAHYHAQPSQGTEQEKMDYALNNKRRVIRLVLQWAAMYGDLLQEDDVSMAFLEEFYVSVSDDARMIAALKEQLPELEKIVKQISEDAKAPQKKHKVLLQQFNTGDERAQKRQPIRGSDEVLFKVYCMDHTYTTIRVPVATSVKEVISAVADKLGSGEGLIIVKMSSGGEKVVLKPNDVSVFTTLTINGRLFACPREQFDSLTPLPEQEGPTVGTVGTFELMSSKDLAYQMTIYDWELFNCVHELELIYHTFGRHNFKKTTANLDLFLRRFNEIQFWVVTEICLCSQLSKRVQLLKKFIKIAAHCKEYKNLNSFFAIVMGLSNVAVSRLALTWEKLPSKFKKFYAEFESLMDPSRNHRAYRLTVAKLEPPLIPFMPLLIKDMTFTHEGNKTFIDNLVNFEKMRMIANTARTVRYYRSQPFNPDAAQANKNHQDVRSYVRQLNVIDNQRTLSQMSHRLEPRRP
Assay [4] has the same target. The experiment in a line: Confirmatory qHTS for antagonist of cAMP-regulated guanine nucleotide exchange factor 4 (EPAC2) (AID 1645885). For activity change, negative = inhibition: % is set by controls: 0 for no effect and ±100 for the full control effect. Note: nearly all actives have a fitted effect of over 25% in size. Note: potency is the fitted concentration of half-maximal effect.
The target in assay [5] is Rap guanine nucleotide exchange factor 3 (Homo sapiens) (UniProt O95398). The experiment in a line: Counterscreen qHTS for antagonist of cAMP-regulated guanine nucleotide exchange factor 3 (EPAC1) (AID 1645888).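 Note: fluorescence loss as bound BODIPY-GDP is released from Rap1B; % of control where 0% means no effect.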 The procedure, abridged: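 Rap1B-BODIPY-GDP 250 nM + GDP 50 uM; cpds 7-pt, final 9.74 nM–152 uM (activator mode) or from 7.32 nM upwards (inhibitor mode); RT; FI 480/540 nm at 5 and 30 min, then ± cAMP, reread.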
Rap guanine nucleotide exchange factor 3 (Homo sapiens), sequence (O95398 whole entry, looked up): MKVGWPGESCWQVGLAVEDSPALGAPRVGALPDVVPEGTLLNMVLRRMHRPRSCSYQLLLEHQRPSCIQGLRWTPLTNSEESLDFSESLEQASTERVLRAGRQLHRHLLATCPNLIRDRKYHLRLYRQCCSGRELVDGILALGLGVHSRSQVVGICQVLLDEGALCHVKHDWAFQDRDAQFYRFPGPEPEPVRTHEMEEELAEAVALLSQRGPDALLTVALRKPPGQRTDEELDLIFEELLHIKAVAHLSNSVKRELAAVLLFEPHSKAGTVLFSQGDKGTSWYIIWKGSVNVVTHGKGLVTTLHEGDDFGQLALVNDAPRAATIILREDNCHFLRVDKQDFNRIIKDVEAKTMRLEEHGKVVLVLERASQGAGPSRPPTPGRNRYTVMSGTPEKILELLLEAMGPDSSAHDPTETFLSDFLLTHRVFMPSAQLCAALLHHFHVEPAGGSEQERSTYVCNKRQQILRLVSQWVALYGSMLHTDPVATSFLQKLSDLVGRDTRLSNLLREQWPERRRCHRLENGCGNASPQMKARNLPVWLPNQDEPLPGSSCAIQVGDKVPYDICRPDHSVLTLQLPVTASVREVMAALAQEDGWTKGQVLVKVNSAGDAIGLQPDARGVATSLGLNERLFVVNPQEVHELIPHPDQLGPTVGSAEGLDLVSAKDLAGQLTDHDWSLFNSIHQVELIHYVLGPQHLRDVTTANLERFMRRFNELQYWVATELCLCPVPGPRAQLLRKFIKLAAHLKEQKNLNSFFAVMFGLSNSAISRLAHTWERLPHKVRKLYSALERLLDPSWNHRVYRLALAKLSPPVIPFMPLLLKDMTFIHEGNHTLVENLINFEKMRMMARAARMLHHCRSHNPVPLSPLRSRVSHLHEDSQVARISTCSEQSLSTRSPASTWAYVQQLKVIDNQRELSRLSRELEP

Records with an inconclusive call do not appear. Unmarked numbers belong to inactive results. Calls of active or inactive are those of the source. Calls come from the whole dose curve; as a rule, active = well fitted curve in the direction sought with a large enough effect; inconclusive = small, poorly fitted or top-dose-only effect, or another doubt; inactive = no such curve, though single readings can be large; an effect the other way counts as inactive or inconclusive.

Consider `Cc1ccc(S(=O)(=O)N2[C@@H](c3ccc(Br)cc3)C(C(=O)O)=CC[C@H]2c2ccc(C(C)C)cc2)cc1`, for which, in assay [1], the Potency is 16.9 µM (active). Also, the Potency result in assay [2], in assay [3], in assay [4] and in assay [5] was “inactive” in each case.
Turning to `O=C(CCCC(=O)Nc1cccnc1)Nc1cccnc1`, the Potency result in assay [1], in assay [2], in assay [3], in assay [4] and in assay [5] was “inactive” throughout.
Consider `Fc1cc(F)c(F)c(SCn2cc(Br)cn2)c1F`, for which the Potency result in assay [1], in assay [2] and in assay [4] was “inactive” throughout. The activation in assay [3] is 5.6% [at 17.1 µM, percent relative to cAMP agonist control]. Moreover, the activity change, negative = inhibition in assay [5] is -7.43% [at 30.8 µM].
For the compound `NNc1nc2c(Cl)c(Cl)ccc2s1`, the Potency result in assay [1], in assay [2] and in assay [4] was “inactive” each time. The activation in assay [3] was 7.89% [at 17.1 µM, percent relative to cAMP agonist control]. Further, in assay [5], the activity change, negative = inhibition is 3.53% [at 30.8 µM].
Consider `CC1(C(=O)NS(=O)(=O)c2cccs2)CCN1C(=O)C1(c2ccc(Cl)cc2)CCC1` (stereo not given), for which the Potency in assay [1] is 15.8 µM (active). Besides, the Potency entry in assay [2] and in assay [4] was “inactive” in each case. Besides, the activation in assay [3] was 1.54% [at 17.1 µM, percent relative to cAMP agonist control]. For the same compound, the activity change, negative = inhibition in assay [5] is -14.6% [at 30.8 µM].
In the case of `COc1ccc(-c2onc3ccc(C(C)=O)cc23)cc1`, the Potency entry in assay [1] and in assay [5] was “inactive” throughout. Further, the Potency in assay [2] is 79.4 µM (active); in assay [3], 79.4 µM (active); in assay [4] it was 19 µM (active).
Regarding `Cc1onc(-c2c(F)cccc2Cl)c1C(=O)OCC(=O)N(C)c1ccccc1`, the Potency result in assay [1], in assay [2] and in assay [4] was “inactive” in each case. In assay [3], the activation is 4.47% [at 17.1 µM, percent relative to cAMP agonist control]. In addition, the activity change, negative = inhibition in assay [5] was -6.38% [at 30.8 µM].
Consider `O=c1cc(O)c2sc3nc(-c4cccnc4)cc(C(F)(F)F)c3c2[nH]1`, for which the Potency result in assay [1], in assay [2], in assay [3], in assay [4] and in assay [5] was “inactive” each time.
Regarding `CCc1ccccc1Oc1nc(NC(C)C)nc2ccsc12`, the Potency entry in assay [1], in assay [2] and in assay [4] was “inactive” each time. In addition, in assay [3], the activation is 7.29% [at 17.1 µM, percent relative to cAMP agonist control]. In assay [5], the activity change, negative = inhibition was -29.4% [at 30.8 µM].
In the case of `CCOC(=O)c1ccc(NC(=O)Cn2nc(C)c3nn(-c4ccc(Cl)cc4)c(C)c3c2=O)cc1`, the Potency entry in assay [1], in assay [2], in assay [3], in assay [4] and in assay [5] was “inactive” each time.
For `Cc1ccccc1C(=O)NCC(=O)N1CCN(c2ccccn2)CC1`, the Potency result in assay [1], in assay [2] and in assay [4] was “inactive” in each case. The activation in assay [3] is 9.91% [at 17.1 µM, percent relative to cAMP agonist control]. The activity change, negative = inhibition in assay [5] is -4.53% [at 30.8 µM].
For the compound `COc1ccc(N(Cc2cccs2)C(=O)c2ccco2)cc1`, the Potency result in assay [1], in assay [2], in assay [3] and in assay [5] was “inactive” each time. Also, the outcome in assay [4] was “inactive [at 12.7 µM]”.
As for `COc1ccc(OC)c(Nc2ncc3c(n2)CCN(Cc2cc(OC)c(OC)c(OC)c2)C3)c1`, the Potency result in assay [1], in assay [2], in assay [3], in assay [4] and in assay [5] was “inactive” in each case.
On to `CCN1C(=O)/C(=C/c2ccc(N3CCCC3)cc2)NC1=S`, for which the Potency result in assay [1], in assay [2] and in assay [4] was “inactive” each time. For the same compound, the activation in assay [3] was 1.83% [at 17.1 µM, percent relative to cAMP agonist control]. In addition, the activity change, negative = inhibition in assay [5] was 97.9% [at 30.8 µM].
With `C=CCn1c(NC(=O)c2ccccc2Cl)c(C#N)c2nc3ccccc3nc21`, the Potency in assay [1] is 35.5 µM (active); in assay [4], 3.01 µM (active). Also, the Potency result in assay [2] was “inactive”. The activation in assay [3] was -3.42% [at 17.1 µM, percent relative to cAMP agonist control]. Besides, the activity change, negative = inhibition in assay [5] is -7.8% [at 30.8 µM].
In the case of `Cc1cccc(C(=O)Nc2cccc(C(=O)N/N=C/c3cccc(C)n3)c2)c1`, the Potency result in assay [1], in assay [2], in assay [3], in assay [4] and in assay [5] was “inactive” each time.
With `OC1CCN(c2c3c(nc4cc(-c5cccc(F)c5)nn24)CCCC3)CC1`, the Potency result in assay [1], in assay [2], in assay [3], in assay [4] and in assay [5] was “inactive” in each case.
As for `CCOc1ccc(C2=CC(c3cccc(Br)c3)n3c(nc4ccccc43)N2)cc1Cl` (stereo not given), the Potency result in assay [1], in assay [2], in assay [3], in assay [4] and in assay [5] was “inactive” each time.
On to `CC(=O)NC(c1ccccc1)c1cc(Cl)c2cccnc2c1O` (stereo not given), for which the Potency result in assay [1], in assay [2], in assay [3], in assay [4] and in assay [5] was “inactive” each time.
For the compound `N#C/C(=C\c1ccc(C(=O)O)cc1)c1nc2sc3c(c2c(=O)[nH]1)CCCC3`, the Potency result in assay [1], in assay [2] and in assay [4] was “inactive” in each case. In addition, the activation in assay [3] was 10.5% [at 17.1 µM, percent relative to cAMP agonist control]. The activity change, negative = inhibition in assay [5] is 7.93% [at 30.8 µM].
In the case of `COc1ccc(OC)c(NC(=O)CN(C)CCOc2ccc(Br)cc2)c1`, the Potency result in assay [1], in assay [2], in assay [3], in assay [4] and in assay [5] was “inactive” throughout.
Turning to `COc1ccc(OC)c(/C=C2\SC(=S)N(NS(=O)(=O)c3ccc(C)cc3)C2=O)c1`, the values for the Potency in assay [1] and in assay [4] were 30.1 µM (active) and 47.8 µM (active), respectively. Moreover, the Potency result in assay [2], in assay [3] and in assay [5] was “inactive” throughout.
As to `CC(C)O/C(=N\S(=O)(=O)c1ccc(Cl)cc1)c1ccccc1`, the Potency entry in assay [1], in assay [2], in assay [3] and in assay [5] was “inactive” throughout. Also, the Potency in assay [4] is 16.9 µM (active).
